Measurements reported in PubChem BioAssay AID1159569 (Broad Institute, 2015).
Entries with a potency or affinity are not part of this list. Inconclusive results are not listed. Active and inactive are the calls of the source. How the calls were made is not given here.

test: toxicity to human HepG2 hepatoma cells – cell-based, plate reader, dry powder samples, cytotoxicity control, dose response (AID 1159569); conditions: HepG2 cytotoxicity counterscreen; series mostly up to 50 µM

SMILES	outcome
COc1ccc2c3c(n(C)c2c1)[C@@H](CO)N(C(=O)C1CCCC1)CC31CCN(C(=O)Nc2cccc(F)c2)CC1	inactive
O=C(NC[C@@H]1CC[C@H]2[C@H](CN2Cc2cc(-c3ccccc3)on2)O1)c1ccc2c(c1)OCO2	inactive
C[C@@H]1CN([C@H](C)CO)C(=O)c2cc(NC(=O)Nc3ccc(C(F)(F)F)cc3)ccc2O[C@H]1CN(C)C(=O)Nc1cccc2ccccc12	inactive
COc1ccc2c3c(n(C)c2c1)[C@@H](CO)N(C(=O)C1CC1)CC31CCN(C(=O)Nc2cccc(F)c2)CC1	inactive
C[C@@H]1CN([C@H](C)CO)C(=O)c2cccc(NC(=O)c3ccc(-c4nccs4)cc3)c2O[C@H]1CN(C)Cc1ccc(C(F)(F)F)cc1	inactive
COc1ccc(C#Cc2ccc3c(c2)O[C@@H](CN(C)S(=O)(=O)c2ccccc2F)[C@@H](C)CN([C@@H](C)CO)S3(=O)=O)cc1	inactive
Cc1ccc(S(=O)(=O)N(C)C[C@H]2OCc3ccccc3-c3c(n(C)c4ccccc34)C(=O)N([C@@H](C)CO)C[C@@H]2C)cc1	inactive
C[C@@H]1CN([C@H](C)CO)C(=O)c2cc(/C=C/c3ccccc3)cnc2O[C@H]1CN(C)C(=O)NC1CCCCC1	inactive
C[C@@H]1CN([C@@H](C)CO)C(=O)c2cccc(NC(=O)c3nc4ccccc4s3)c2O[C@H]1CN(C)C(=O)Nc1ccc2c(c1)OCO2	inactive
CCC(=O)N1CCC2(CC1)CN(S(=O)(=O)c1ccccc1)[C@@H](CO)c1[nH]c3cc(OC)ccc3c12	inactive
C/C=C/c1ccccc1[C@H]1[C@@H](C#N)N(C(=O)NC2CCCC2)[C@H]1CO	inactive
